The values below come from PubChem BioAssay.

Calls of active or inactive are those of the source.

Assay [1] addresses Albumin (Bos taurus) (UniProt P02769). The experiment in a line: bovine serum albumin binders on microarray, profiling panel, artefact control for SMM control protein annotation, biochemical, small-molecule microarray, Alexa647 label, 635/667 nm fluorescence (AID 1118).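 Also: score merges 667 nm emission intensity and signal-to-noise per printed compound spot.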 As to conditions: BSA-A647 binding, fluorescence 635 nm, higher = more signal.
A short description of assay [2]: small-molecule microarray binders of probe aXIP, primary screen, biochemical, NeuroSMM set, 635/667 nm fluorescence (AID 1119).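 Also: probe is the protein aXip251-270 applied at 1 µg/mL to compound-printed slides; binding of probe to printed compounds measured as 667 nm fluorescence plus signal to noise.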 As to conditions: higher = more signal, called active from +8 up or from −8 down.
Assay [3] in a line: small-molecule binders of probe aNOTCH3, primary screen, biochemical, small-molecule microarray, 635/667 nm fluorescence (AID 1120).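 Also: probe is a biotin-tagged antibody raised against NOTCH3 rather than NOTCH3 protein; score merges spot fluorescence near 667 nm with spot signal to noise.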 As to conditions: higher = more signal.
The nature of assay [4]: small-molecule binders of probe aNOTCH2, primary screen, biochemical, small-molecule microarray, 635/667 nm fluorescence (AID 1121).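 Also: score merges feature fluorescence read at 667 nm with its signal to noise.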 Particulars: higher = more signal.
The target in assay [5] is Carbonic anhydrase 2 (Homo sapiens) (UniProt P00918). As to the kind of experiment: CAII small-molecule binders, profiling panel, biochemical, small-molecule microarray, Alexa647-labelled CAII (AID 1122). Particulars: CAII-A647 binding fluorescence, higher = more signal.
A short description of assay [6]: COS7 lysate on small-molecule microarray, probe aHis, 635 nm (AID 1123).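 Also: z-score combines 667nm fluorescence intensity with signal-to-noise per printed compound spot.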 Particulars: COS7 cell lysate, fluorescence, higher = more signal.
Assay [7] is described as follows: compound binding in COS7 lysate, probe aLAP1, primary screen, cell lysate, small-molecule microarray (AID 1124).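 Also: lysate comes from COS7 cells expressing LAP1 and is applied at 0.3 µg/mL; score merges spot fluorescence near 667 nm with signal-to-noise over triplicate slides.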 Particulars: probe aLAP1, fluorescence, higher = more signal.
Assay [8] deals with Sam68 (KHDRBS1). The experiment in a line: Sam68 small-molecule binders, primary screen, biochemical, small-molecule microarray, 635 nm fluorescence (AID 1125).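 Also: score merges 667 nm channel intensity with signal to noise over triplicate slides.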 As to conditions: small-molecule microarray binding, higher = more signal.
Assay [9] has as its system Chordin-like protein 2 (CHRDL2). As to the kind of experiment: CHRDL2 small-molecule binders, primary screen, biochemical, small-molecule microarray, 635 nm fluorescence (AID 1126).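 Also: printed compound slides probed with Chrdl2 protein at 4 µg/mL for 1 h at 4 C; score merges 667 nm emission intensity with signal to noise over three replicate slides.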 As to conditions: small-molecule microarray binding, fluorescence 635 nm; higher = more signal.
The target of assay [10] is Concanavalin-A (Canavalia ensiformis) (UniProt P02866). The experiment in a line: ConA small-molecule binders, primary screen, artefact control for SMM control protein annotation, biochemical, small-molecule microarray, Alexa647 label, 635 nm (AID 1127).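 Also: z combines 667 nm emission intensity with signal-to-noise across three replicate slides.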 Particulars: ConA-A647 binding fluorescence, higher = more signal.
Concanavalin-A (Canavalia ensiformis), sequence (P02866 whole entry, looked up): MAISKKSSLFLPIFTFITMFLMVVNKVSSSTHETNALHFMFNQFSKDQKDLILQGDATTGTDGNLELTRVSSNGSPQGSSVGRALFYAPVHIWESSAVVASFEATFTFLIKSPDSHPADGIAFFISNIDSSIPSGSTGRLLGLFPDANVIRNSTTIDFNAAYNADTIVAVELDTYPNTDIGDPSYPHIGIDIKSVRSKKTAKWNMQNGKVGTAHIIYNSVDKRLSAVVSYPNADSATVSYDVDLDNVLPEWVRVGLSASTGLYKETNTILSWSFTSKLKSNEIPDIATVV
Assay [11] in a line: anti-His antibody binders, primary screen, artefact control for SMM control protein annotation, biochemical, small-molecule microarray, 635 nm fluorescence (AID 1128).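 Also: score merges feature fluorescence with signal-to-noise for each printed compound spot.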 Particulars: anti-His Alexa647 antibody binding, higher = more signal.
In assay [12] the test system is Human papillomavirus type 1a E7 protein (residues 1-88). As to the kind of experiment: HPV1a E7 small-molecule binders, primary screen, biochemical, small-molecule microarray, residues 1-88, 635 nm (AID 1129). Particulars: small-molecule microarray binding, fluorescence 635 nm; higher = more signal.
In assay [13] the target is Focal adhesion kinase 1 (Homo sapiens) (UniProt Q05397). As to the kind of experiment: small-molecule microarray binders of FAK, primary screen, biochemical, 635/667 nm fluorescence, BSA, DTT (AID 1130).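 Also: composite of spot emission at 667 nm and signal to noise over triplicate slides.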 Particulars: PTK2 binding, 635 nm fluorescence, higher = more signal.
Focal adhesion kinase 1 (Homo sapiens), sequence (Q05397 whole entry, looked up): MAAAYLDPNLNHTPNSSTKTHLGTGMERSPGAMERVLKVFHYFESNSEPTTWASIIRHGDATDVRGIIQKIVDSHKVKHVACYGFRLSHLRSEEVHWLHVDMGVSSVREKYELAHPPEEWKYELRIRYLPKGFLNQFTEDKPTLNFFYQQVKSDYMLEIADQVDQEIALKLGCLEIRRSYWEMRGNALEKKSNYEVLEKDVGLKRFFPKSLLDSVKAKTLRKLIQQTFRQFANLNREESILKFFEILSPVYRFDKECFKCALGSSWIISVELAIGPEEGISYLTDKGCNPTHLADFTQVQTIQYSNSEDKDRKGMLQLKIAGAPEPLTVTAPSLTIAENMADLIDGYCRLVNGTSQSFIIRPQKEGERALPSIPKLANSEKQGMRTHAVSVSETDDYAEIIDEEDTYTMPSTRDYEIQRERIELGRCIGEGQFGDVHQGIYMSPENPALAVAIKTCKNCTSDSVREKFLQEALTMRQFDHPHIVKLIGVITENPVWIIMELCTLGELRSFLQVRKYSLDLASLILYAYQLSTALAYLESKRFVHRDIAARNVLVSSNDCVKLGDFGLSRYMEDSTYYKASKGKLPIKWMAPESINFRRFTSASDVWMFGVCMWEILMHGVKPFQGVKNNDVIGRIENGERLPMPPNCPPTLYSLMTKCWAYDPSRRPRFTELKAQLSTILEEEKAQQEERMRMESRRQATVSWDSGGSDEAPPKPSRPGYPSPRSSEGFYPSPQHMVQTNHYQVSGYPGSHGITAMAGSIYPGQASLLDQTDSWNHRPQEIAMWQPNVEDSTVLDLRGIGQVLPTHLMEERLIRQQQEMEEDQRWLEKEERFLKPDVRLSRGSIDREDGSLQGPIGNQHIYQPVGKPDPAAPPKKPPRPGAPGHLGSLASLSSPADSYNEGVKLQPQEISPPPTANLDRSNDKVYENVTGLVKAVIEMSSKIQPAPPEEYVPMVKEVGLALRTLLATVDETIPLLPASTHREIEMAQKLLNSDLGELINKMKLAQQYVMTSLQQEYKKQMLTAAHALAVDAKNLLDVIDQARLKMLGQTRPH
Assay [14] relates to Fibrinogen (Alexa647-labelled). As to the kind of experiment: fibrinogen binders on compound microarrays, profiling panel, artefact control for SMM control-protein annotation, biochemical, small-molecule microarray, 635/667 nm fluorescence (AID 1131).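 Also: z-score merges 667 nm fluorescence with per-spot signal-to-noise over triplicate slides.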 As to conditions: fibrinogen-A647 binding fluorescence, higher = more signal.
Assay [15] deals with Follistatin (Homo sapiens) (UniProt P19883). As to the kind of experiment: follistatin binders on small-molecule microarrays, primary screen, biochemical, small-molecule microarray, 635/667 nm fluorescence (AID 1132). Particulars: FST binding, 635 nm fluorescence, higher = more signal.
Follistatin (Homo sapiens), sequence (P19883 whole entry, looked up): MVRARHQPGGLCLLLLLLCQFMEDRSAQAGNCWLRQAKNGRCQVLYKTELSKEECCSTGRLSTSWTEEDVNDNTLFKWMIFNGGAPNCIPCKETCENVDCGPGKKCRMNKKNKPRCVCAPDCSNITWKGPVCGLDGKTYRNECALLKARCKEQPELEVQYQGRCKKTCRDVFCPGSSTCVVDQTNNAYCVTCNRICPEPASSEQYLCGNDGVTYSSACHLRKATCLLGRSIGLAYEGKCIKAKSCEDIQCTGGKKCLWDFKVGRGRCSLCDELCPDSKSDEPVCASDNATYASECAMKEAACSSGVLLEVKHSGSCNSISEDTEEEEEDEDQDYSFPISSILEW
Assay [16] has as its target Fibroblast growth factor 2 (Homo sapiens) (UniProt P09038). As to the kind of experiment: FGF2 binders on small-molecule microarrays, primary screen, biochemical, small-molecule microarray, 635/667 nm fluorescence (AID 1133). Particulars: small-molecule microarray binding, FGF2, fluorescence 635/667; higher = more signal.
A short description of assay [17]: mitochondrial membrane potential change in A549 cells, profiling panel, cell-based, JC-1 fluorescence, basal, 24 h, 100 nL (AID 1138).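 Also: A549 lung adenocarcinoma cells under basal conditions with no added stimulus; test concentration not given here.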 As to conditions: higher = more signal.
The subject of assay [18] is Lefty1. The experiment in a line: Lefty1 binders on small-molecule microarrays, primary screen, biochemical, small-molecule microarray, 635/667 nm fluorescence (AID 1139). Particulars: small-molecule microarray binding, fluorescence 635/667; higher = more signal.
The test system of assay [19] is wheat germ agglutinin (Triticum aestivum), Alexa647-labelled. The experiment in a line: wheat germ agglutinin binders on compound microarrays, profiling panel, artefact control for SMM control-protein annotation, biochemical, small-molecule microarray, 635/667 nm fluorescence (AID 1140).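 Also: score merges 667 nm feature emission with signal to noise over triplicate slides.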 As to conditions: WGA-A647 binding, 635 nm fluorescence, higher = more signal.
Assay [20] concerns the target Luciferin 4-monooxygenase (Photinus pyralis) (UniProt P08659). As to the kind of experiment: firefly luciferase enzyme inhibitors, primary screen, biochemical, luminescence, purified enzyme, 2006 set (AID 1141).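 Also: cell-free assay with purified firefly luciferase at 100 ng per well in PBS; test concentration not given here.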 Particulars: SteadyGlo luminescence, 30 min, higher = more signal, called active from +8 up or from −8 down.

Fibroblast growth factor 2 (Homo sapiens), sequence (P09038 whole entry, looked up): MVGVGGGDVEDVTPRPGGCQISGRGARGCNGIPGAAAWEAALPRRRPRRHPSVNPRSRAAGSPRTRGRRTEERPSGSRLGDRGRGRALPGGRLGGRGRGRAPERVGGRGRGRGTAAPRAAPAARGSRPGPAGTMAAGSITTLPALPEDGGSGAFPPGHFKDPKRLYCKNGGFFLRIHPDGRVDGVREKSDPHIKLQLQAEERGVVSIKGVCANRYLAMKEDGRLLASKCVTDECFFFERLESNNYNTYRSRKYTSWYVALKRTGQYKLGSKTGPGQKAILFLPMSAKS
Albumin (Bos taurus), sequence (P02769 whole entry, looked up): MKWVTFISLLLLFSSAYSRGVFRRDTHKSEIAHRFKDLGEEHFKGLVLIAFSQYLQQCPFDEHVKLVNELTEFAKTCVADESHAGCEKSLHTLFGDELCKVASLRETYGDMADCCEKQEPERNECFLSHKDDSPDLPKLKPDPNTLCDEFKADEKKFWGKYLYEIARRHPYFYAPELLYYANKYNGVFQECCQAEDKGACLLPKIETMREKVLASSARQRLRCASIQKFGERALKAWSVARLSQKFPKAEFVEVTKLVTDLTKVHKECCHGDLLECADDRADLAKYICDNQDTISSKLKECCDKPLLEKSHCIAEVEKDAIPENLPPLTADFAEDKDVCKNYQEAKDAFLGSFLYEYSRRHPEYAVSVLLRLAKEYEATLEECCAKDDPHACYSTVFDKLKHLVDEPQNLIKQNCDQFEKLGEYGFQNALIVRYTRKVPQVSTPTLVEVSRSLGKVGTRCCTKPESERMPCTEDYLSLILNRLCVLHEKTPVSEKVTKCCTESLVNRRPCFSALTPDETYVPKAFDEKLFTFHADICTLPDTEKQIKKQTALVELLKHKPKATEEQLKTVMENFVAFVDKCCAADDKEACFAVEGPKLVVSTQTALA
Luciferin 4-monooxygenase (Photinus pyralis), sequence (P08659 whole entry, looked up): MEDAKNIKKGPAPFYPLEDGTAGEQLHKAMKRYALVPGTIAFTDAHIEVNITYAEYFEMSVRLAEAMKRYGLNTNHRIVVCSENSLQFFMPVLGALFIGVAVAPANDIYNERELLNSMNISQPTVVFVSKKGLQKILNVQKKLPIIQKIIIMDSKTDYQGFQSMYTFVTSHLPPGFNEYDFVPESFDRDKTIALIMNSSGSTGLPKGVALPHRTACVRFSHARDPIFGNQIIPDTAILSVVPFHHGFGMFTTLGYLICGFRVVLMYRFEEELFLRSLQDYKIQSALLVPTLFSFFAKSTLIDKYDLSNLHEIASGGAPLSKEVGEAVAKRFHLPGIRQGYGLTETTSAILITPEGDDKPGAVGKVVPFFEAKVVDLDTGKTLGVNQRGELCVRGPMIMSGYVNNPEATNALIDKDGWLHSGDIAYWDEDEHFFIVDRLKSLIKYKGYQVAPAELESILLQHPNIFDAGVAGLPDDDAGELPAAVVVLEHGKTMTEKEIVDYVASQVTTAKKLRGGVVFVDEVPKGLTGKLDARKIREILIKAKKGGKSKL

For the compound `Cc1cc(C)c(C(O)C2C=CC3C(=O)N(c4ccccc4)C(=O)C3N2Nc2ccc(C(C)C)cc2)c(C)c1` (stereo not given), the composite z-score in assay [1] was 0.585; in assay [3], 0.331; in [4], 0.0557; in assay [5], 0.712; in assay [6], 2.78; in assay [7], 0.8. Moreover, the composite z-score in [8] was 1.29; in assay [9], -0.545; in assay [10], 1.18; in [11], 1.11; in assay [12], 1.26; in assay [13] it was 1.22. For the same compound, the composite z-score in assay [14] is 1.02; in [15], 0.811; in assay [16] it was 0.375; in [18] it was -0.138; in [19], 1.39. Besides, the composite Z-score in [2] was 0.904 (inactive). For the same compound, the z-score in [17] is 0.178; in assay [20], -0.197 (inactive).
Regarding `C=CC1c2cc(O)c(OC)cc2CCN1Cc1cc2c(cc1Br)OCO2` (stereo not given), the composite z-score was -0.956 in [1]; -0.0152 in [3]; -0.0891 in assay [4]; 0.823 in [5]; 1.99 in [6]; 1.25 in assay [7]. The composite z-score in assay [8] is 0.342; in [9], 0.775; in assay [10], 0.142; in assay [11], 0.976; in [12], -1.38; in [13], -0.0181. In addition, the composite z-score is -0.851 in assay [14]; 1.27 in [15]; -0.0941 in assay [16]; 0.504 in assay [18]; -0.623 in [19]. Moreover, the composite Z-score in assay [2] is 0.577 (inactive). Further, the z-score in assay [17] is -1.54; in [20], 0.0715 (inactive).
In the case of `O[C@@H](Cc1ccccc1)[C@@H](/C=C/C1CC1)N(CC#Cc1ccccc1)Cc1cccc(Cl)c1`, the composite z-score is -0.22 in assay [1]; -0.376 in [3]; -0.117 in assay [4]; -0.245 in assay [5]; -0.359 in assay [6]; 0.0449 in assay [7]. The composite z-score in assay [8] was -0.117; in assay [9] it was -1.21; in assay [10] it was -0.403; in assay [11] it was -0.156; in [12], -0.429; in [13] it was -0.0816. The composite z-score in assay [14] is -0.6; in assay [15], -1.19; in assay [16], -1.43; in assay [18] it was -0.954; in assay [19], 0.197. In addition, the composite Z-score in assay [2] was 0.889 (inactive). In addition, the results for the z-score in [17] and in assay [20] were 0.513 and 0.466 (inactive), respectively.
For `COC(=O)[C@@]1(Cc2ccc(OC)cc2)[C@H]2c3cc(C(=O)N(C)C)n(C[C@H](O)CO)c3C[C@H]2CN1C(=O)c1ccccc1`, the composite z-score came out at 0.956 in assay [1]; 0.301 in [3]; 0.462 in assay [4]; 0.782 in [5]; 2.24 in assay [6]; 0.828 in assay [7]. Also, the composite z-score in [8] was 0.833; in assay [9] it was -1.29; in assay [10], 0.863; in assay [11], 0.396; in [12] it was 1.2; in assay [13], 1.17. Moreover, the composite z-score was 0.904 in assay [14]; 0.291 in assay [15]; -1.16 in assay [16]; -0.908 in assay [18]; 1.34 in [19]. For the same compound, the composite Z-score in [2] is -0.312 (inactive). Also, the z-score was 0.193 in [17] and 0.543 (inactive) in [20].
Take `Cc1ccc(S[C@]2(C(=O)NCC(F)(F)F)CC(=O)N(Cc3ccccc3)[C@@H]2c2ccc(CO)cc2I)cc1`: the composite z-score is 0.132 in [1]; -0.212 in [3]; -0.183 in [4]; 0.679 in assay [5]; 1.21 in [6]; 1.57 in assay [7]. The composite z-score is 0.0687 in assay [8]; -0.151 in assay [9]; -0.203 in assay [10]; 0.905 in assay [11]; 0.676 in [12]; -0.315 in assay [13]. The composite z-score is 0.0957 in assay [14]; -0.0488 in [15]; -0.177 in assay [16]; -0.779 in assay [18]; 0.626 in [19]. For the same compound, in [2], the composite Z-score was 0.184 (inactive). The z-score in [17] is 0.16; in [20] it was 0.424 (inactive).
As to `COc1ccc([Si](C)(C)[C@H]2[C@H](CC(=O)N(CCO)Cc3ccccc3)O[C@@]3(C(=O)N(Cc4cccc(N5CCOC5=O)c4)c4ccccc43)[C@@H]2C)cc1`, the composite z-score in assay [1] is -0.255; in [3] it was -0.0288; in assay [4] it was -0.104; in [5], 0.591; in [6] it was 1.1; in assay [7], 0.735. Also, the composite z-score came to 1.3 in assay [8]; 0.623 in [9]; 0.995 in [10]; 1.65 in assay [11]; 0.922 in [12]; 0.647 in assay [13]. Besides, the composite z-score was 0.206 in assay [14]; 1.06 in assay [15]; 0.494 in assay [16]; 0.857 in assay [18]; 0.321 in [19]. Further, the composite Z-score in assay [2] was 0.897 (inactive). The z-score in [17] was -0.791; in assay [20], 0.271 (inactive).
